Abeta yeast res: restores growth of yeast expressing A-beta42 peptide; yeast expressing A-beta42, growth rescue, OD600, 48 h; response scale: 0% DMSO, 100% iron-clioquinol control; Potency, µM (doses to about 46.1 µM), hits mostly activators; hit rate 0.063% among 410,000; further: nearly all actives have a fitted effect of over 55% in size
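Growth rescue measured by 600 nm absorbance after 48 h yeast culture at 30 C with compound. Values normalized between DMSO and an equimolar ferric chloride plus clioquinol control.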
FUS suppressor: FUS proteinopathy suppression in yeast; S. cerevisiae FUS-expressing, growth rescue, OD600, 24 h; Potency, µM (titrated, usually from 76.6 µM), most hits filed as activators; hit rate 0.24% among 390,000; AID 1347120;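 further: plate controls were DMSO vehicle for no effect and reference control for full effect; nearly all actives have a fitted effect of over 55% in size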
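Cultures pregrown in 2.5% raffinose medium are shifted to minimal medium containing 2% galactose to express toxic FUS. Compounds are tested at several concentrations. After 24hr at 30C, growth is quantified at 600 nm absorbance.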
TDP-43 yeast inh: TDP-43 toxicity inhibition in yeast. TDP-43 expressing yeast growth rescue, BacTiter-Glo, 24 h. Potency, µM (top dose mostly 46.1 µM), inactives show top-dose growth rescue (activation), hits mostly activators. hit rate 1.8% among 410,000. AID 652104; further: % of control where 0% means no effect; nearly all actives have a fitted effect of over 50% in size
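Galactose-induced TDP-43 yeast, OD600=0.02, compound pinned; 24 hr, 30 deg C; BacTiter-Glo luminescence for growth. Inhibitors of TDP-43 toxicity read as activators.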
aSyn rescue: alpha-synuclein toxicity inhibition in yeast. Yeast expressing alpha-synuclein, growth rescue, BacTiter-Glo, 24 h. Potency, µM (series often up to 46.1 µM), for inactives: top-dose growth rescue (activation), usual class: activators. hit rate 0.14% among 370,000; further: % of control where 0% means no effect; nearly all actives have a fitted effect of over 65% in size
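Galactose-induced alpha-syn yeast (OD600=0.02, raffinose-pregrown) + pinned cpd, 24 hr, 30 deg C; growth by BacTiter-Glo luminescence. Growth restoration scores as activation.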
An asterisk follows results filed as active; i = inactive; ? = inconclusive; nt = no result given. Only some compounds are listed: those with a hit (about 2.1% of all), similar ones and a draw of the others. The call rests on the fitted dose curve; in most records, active means well fitted curve in the direction sought with a large enough effect; inconclusive means small, poorly fitted or top-dose-only effect, or another doubt; inactive means no such curve, though single readings can be large; an effect the other way counts as inactive or inconclusive. Potency means the concentration at half of the fitted maximal effect.

SMILES	Abeta yeast res	FUS suppressor	TDP-43 yeast inh	aSyn rescue
Nc1nc(Cl)cc(Nc2ccccc2Cl)n1	i	i	22%	-13%
CCCCNC(=O)CCCn1c(=O)c2ccccc2n(Cc2ccccc2C)c1=O	i	i	27%	nt
Cc1sc2ncn(CC(=O)N3CCN(c4ccccc4)CC3)c(=O)c2c1S(=O)(=O)N1CCC(C)CC1	i	25µM*	-1%	nt
COc1c(C)cccc1C(=O)Nc1cccc2ccc(C)nc12	i	i	22µM*	nt
CN(C(=O)CSc1ncnc2ccccc12)C1CCCCC1	i	i	13µM*	4%
O=C1NC(=O)C2(CCc3ccccc32)N1 (stereo unspecified)	i	i	1%	-4%
Cc1ccc(S(=O)(=O)N2CCN(C(=O)CCN3C(=O)c4ccccc4C3=O)CC2)cc1C	i	i	16µM*	2%
Cc1oc(-c2ccc(C(=O)N(C)Cc3ccccc3)cc2)nc1CN1CCc2ccccc21	i	20µM*	26%	-1%
S=c1[nH]c2ccccc2n1CCOc1ccccc1	11µM*	i	?	13%
CCOc1ccc(Nc2ncnc3c2nc2n3CCCCC2)cc1	i	i	13µM*	nt
CCOC(=O)c1c(C)[nH]c(C)c1S(=O)(=O)N(C)CC(=O)N1CCN(c2cccc(Cl)c2)CC1	i	i	5%	nt
COC(=O)[C@@]12CCCCC3=C1N(CCC3)C(=O)[C@H]2CC(=O)NCC1CCCCC1	nt	i	nt	nt
C#CC(c1ccccc1)(c1ccccc1)n1ccnc1	i	i	3.5µM*	6%
N/C(=N\OC(=O)c1ccc(F)cc1)c1ccc(Br)cc1	i	i	3.2µM*	-12%
CCCOc1ccc(C(=O)Nc2cc(-c3nc4ccccc4[nH]3)ccc2C)cc1	i	i	13µM*	nt
COc1cc(O)cc(O)c1C(=O)/C=C/c1ccccc1	i	i	12%	12%
CC(C)(C)C(=O)C(Cc1ccccc1)n1cncn1 (stereo unspecified)	i	i	?	?
Cc1cc(OC(F)F)ccc1NC(=S)NC1CCCC1	13µM*	i	23%	4%
C(=C/c1nccc2c1[nH]c1ccccc12)/c1ccc2c(c1)OCO2	i	i	10µM*	13%
Cc1ccc(NC(=O)N2CCc3cc(S(=O)(=O)N4CCC(C)CC4)ccc32)cc1	i	i	9%	nt
Cn1ncc2c(Nc3ccc(Cl)c(Cl)c3)ncnc21	i	i	7.1µM*	-15%
C[C@H]1[C@H](NC(=O)c2cccc(C(F)(F)F)c2)CC[C@@]23CCCN2C(=O)CCC[C@@H]13	nt	i	nt	nt
O=c1c2ccccc2n(Cc2ccccc2)n1[C@@H](Cc1ccccc1)Cn1cc(C2CCCC2)nn1	nt	i	nt	nt
c1ccc2cc(Sc3ncnc4c3oc3ccccc34)ccc2c1	i	i	3%	-2%
O=C(CCCN1C(=O)c2ccccc2C1=O)NCCc1ccc(OC(F)F)cc1	?	i	13µM*	-9%
SMILES	Abeta yeast res	FUS suppressor	TDP-43 yeast inh	aSyn rescue
C=CCN1C(=O)[C@@H](CC(=O)NCc2cccc(C(F)(F)F)c2)[C@]2(C(=O)OC)CCCCC=C12	nt	i	nt	nt
COc1ccccc1N1CCN(C(=O)C2c3ccccc3Oc3ccccc32)CC1	i	i	?	20µM*
COc1cccc(CNC(=O)COc2ccc(C(=O)c3ccccc3)cc2)c1	?	i	35µM*	-48%
O=C(NCc1ccc(F)cc1)C(c1ccccc1)c1ccccc1	i	i	24%	-1%
FC(F)Oc1ccc(NC(=S)NC2CCCCCCC2)cc1	11µM*	i	24%	-9%
COc1ccc([N+](=O)[O-])cc1NC(=O)CSc1ccccc1	i	i	28%	12%
CCC(C)N(C(=O)Cn1nc(Cc2ccncc2)c2ccccc2c1=O)C(C)CC (stereo unspecified)	nt	i	nt	nt
COc1ccc(-c2nc(CSCC(=O)N3CCN(c4ccccc4)CC3)c(C)o2)cc1	i	i	0%	nt
O=C(CSc1ccc2c(c1)OCCO2)Nc1ncc(Cl)cc1Cl	i	i	?	4%
Cc1cccc(/C(N)=N/OC(=O)c2ccc(Br)o2)c1	i	nt	4.5µM*	-36%
CC(C)C[C@H](NC1(C(=O)NC2CCCCC2)CCCCC1)C(=O)NCCc1c[nH]c2ccccc12	nt	i	nt	nt
COc1cc(OC)c(OC)cc1/C=C/c1nc2cc3ccccc3cc2c(=O)n1-c1ccc(F)cc1F	i	i	29%	nt
Cc1c(-c2ccccc2Br)nc2ccccc2c1C(=O)O	i	nt	5%	3%
CC(C)c1nnc(NC(=O)c2nc(S(=O)(=O)Cc3ccccc3F)ncc2Cl)s1	i	i	28µM*	5%
CCOC(=O)N1CCN(c2c(-c3ccc(C(C)C)cc3)c(=O)c2=O)CC1	i	i	20µM*	0%
CC(O)(c1cccc(F)c1)c1nc(-c2ccccc2)cs1 (stereo unspecified)	i	i	36%	8%
CCn1c(C(=O)N2CCC(C(=O)N3CCN(c4ccccn4)CC3)CC2)cc2sccc21	i	i	4%	4%
CCOC(=O)/C(=N/Nc1ccccc1)N1CCCc2ccccc21	i	nt	-2%	0%
Cc1cc2c(c(C)c1Cl)C(c1ccc3c(c1)OCO3)CC(=O)O2 (stereo unspecified)	?	?	22µM*	15%
C[C@H]1COc2cccc(N3CCCC3)c2S(=O)(=O)N1C	nt	i	nt	nt
O=C(CSc1nc2c([nH]c3ccccc32)c(=O)n1-c1ccc(F)cc1)NC1CCCCC1	i	i	8%	nt
CCCCCCCCN1C(=O)[C@H](CC(=O)NCCC(C)C)C[C@@]2(C(=O)OCC)CCCC=C12	i	?	-12%	-1%
O=C(Nc1ccc(N=Nc2ccccc2)c(NC(=O)C2CCCO2)c1)C1CCCO1 (stereo unspecified)	i	?	14µM*	-1%
Oc1c(C(Nc2nc3ccccc3s2)c2ccco2)ccc2cccnc12 (stereo unspecified)	i	nt	20µM*	-14%
CCOc1ccccc1C(=O)N1CCC(n2nnc3cc(C)ccc32)CC1	i	i	18µM*	12%
Cc1cc(=O)[nH]c(-n2nc(C)cc2C)n1	?	i	?	28µM*
COC(=O)c1c(NC(=O)C2Cc3ccccc3C(=O)O2)sc2c1CCCC2 (stereo unspecified)	i	i	24%	-3%
CC(C)Cn1c(N)c(C(=O)COC(=O)c2c(O)c(Cl)cc(Cl)c2Cl)c(=O)n(C)c1=O	i	i	25µM*	-15%
Cc1cccc(CS(=O)(=O)c2ncc(Cl)c(C(=O)Nc3nnc(C(C)C)s3)n2)c1	i	i	?	19%

High-throughput results deposited in PubChem by National Center for Advancing Translational Sciences (NCATS).
